Screens deposited in PubChem BioAssay by National Center for Advancing Translational Sciences (NCATS).
ELG1 genotox: genotoxicity induction in ELG1-luciferase HEK293T cells; HEK293T ELG1-luciferase reporter, luminescence, 16 h; Potency, µM (titrated, usually from 46 µM), for inactives: at the top dose activity change, positive = activation, usual class: activators; actives 1.3% (n = 330,000); AID 504466; also: % of control where 0% means no effect; nearly all actives have a fitted effect of over 60% in size
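ELG1-luciferase HEK293T cells, 2,000/well; compound pinned in; 16 hr, 37 °C, 5% CO2; ONE-Glo, 30 min RT; luminescence on CCD imager.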
NPC1 promoter act: NPC1 promoter activation; Huh7 NPC1 promoter luciferase reporter, 24 h; Potency, µM (highest dose often 9.22 µM), for the others: at the top dose activation, usual class: activators; actives 2.4% (n = 320,000); also: % of control where 0% means no effect; nearly all actives have a fitted effect of over 60% in size
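Luminescence from an NPC1 promoter-driven luciferase reporter in stably transfected Huh7 cells was measured after 24 h compound treatment at 37 °C, followed by 10 min ambient incubation with luciferase detection reagent.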
FLuc modulator: firefly luciferase modulation, counter-screen for miR-21 project | P08659 | purified FLuc, Km substrates, luminescence inhibition | Potency, µM (doses to about 57.5 µM), inactives show at the highest dose activity change, negative = inhibition, actives largely listed as inhibitors | actives 6.9% (n = 360,000) | AID 588342;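 also: plate controls were vehicle for no effect and reference inhibitor for full effect; nearly all actives have a fitted effect of over 55% in size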
Target sequence (P08659 whole entry, looked up): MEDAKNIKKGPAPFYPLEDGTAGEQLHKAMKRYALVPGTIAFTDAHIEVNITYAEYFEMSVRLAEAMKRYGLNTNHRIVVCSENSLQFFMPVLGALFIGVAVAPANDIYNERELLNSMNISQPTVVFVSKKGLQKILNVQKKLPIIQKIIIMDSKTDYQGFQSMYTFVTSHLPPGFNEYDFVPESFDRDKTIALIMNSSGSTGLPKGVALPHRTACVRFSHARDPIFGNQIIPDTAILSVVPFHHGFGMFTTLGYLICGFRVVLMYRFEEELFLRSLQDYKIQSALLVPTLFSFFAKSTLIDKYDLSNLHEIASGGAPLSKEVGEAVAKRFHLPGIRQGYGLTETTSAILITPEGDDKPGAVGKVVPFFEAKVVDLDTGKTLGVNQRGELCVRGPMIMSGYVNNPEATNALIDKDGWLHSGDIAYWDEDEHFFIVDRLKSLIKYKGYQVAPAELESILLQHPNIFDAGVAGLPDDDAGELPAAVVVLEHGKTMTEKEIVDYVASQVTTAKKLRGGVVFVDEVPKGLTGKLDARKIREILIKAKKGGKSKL
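Biochemical qHTS of compounds, final roughly 60 µM downward over six points, against 10 nM purified firefly luciferase using Km concentrations of substrates (10 uM D-luciferin, 10 uM ATP) in Tris acetate pH 7.5 buffer; luminescence output.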
Rab9 prom act: activators of Rab9 promoter. Potency, µM (highest dose often 9.22 µM), for inactives: top-dose activation, negative = inhibition, usual class: activators. Huh7 Rab9 promoter-luciferase reporter, luminescence, 24 h. actives 2.8% (n = 320,000); also: % of control where 0% means no effect; nearly all actives have a fitted effect of over 60% in size
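Huh7 reporter line, Rab9 promoter upstream of luciferase. Compound exposure 24 h at 37 °C in reduced-serum medium with 10% FBS. Read-out: luminescence.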
SMN2 splice enh: increases expression of the SMN2 splice variant. HEK293 SMN2-luciferase splicing reporter, luminescence, 30-36 h. Potency, µM (series often up to 46.1 µM), without a hit: at the top dose activity change, positive = activation, actives largely listed as activators. actives 2.8% (n = 210,000); also: % of control where 0% means no effect; nearly all actives have a fitted effect of over 55% in size
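qHTS luciferase splicing reporter: luminescence rises when SMN2 exon 7 is included in transfected HEK293 cells. Compound exposure lasted 30-36 h at 37C, with 4.5 mM final sodium butyrate as control, followed by a ONE-Glo read.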
Numbers without * were called inactive; ? = inconclusive; nt = no result given; [ ] = remark or other dose. Compounds with a hit are over-represented: about 7.4% of the library has one in this group of screens. Calls follow the shape of the dose curve; as a rule, active = well fitted curve in the direction sought with a large enough effect; inconclusive = small, poorly fitted or top-dose-only effect, or another doubt; inactive = no such curve, though single readings can be large; an effect the other way counts as inactive or inconclusive. Potency is read from the fitted curve at half-maximal effect.

SMILES | ELG1 genotox | NPC1 promoter act | FLuc modulator | Rab9 prom act | SMN2 splice enh
COc1cccc(OC)c1C(=O)Nc1cccc(-c2ccc(N3CCOCC3)nn2)c1 | 0% | ? | 1.5µM* | 1.8µM* | nt
COc1ccc(/C=N/NC(=O)c2ccc(-n3cnnn3)cc2)cc1 | -1% | 0% | 11µM* | -4% | nt
OC1c2ccccc2-c2nc3ccccc3cc21 (stereo not given) | nt | nt | nt | nt | 14µM*
Cc1cc(C)c2oc(-c3ccc(C)c(NC(=S)NC(=O)c4cccs4)c3)nc2c1 | 11% | 3% | ? | 4% | -43%
O=C(COc1ccc(Cl)cc1Cl)NC1CCSC1=O (stereo not given) | 16µM* | ? | 11µM* | 3.5µM* | ?
O=C(Nc1ccc(F)c(Cl)c1)c1nsc(Cl)c1Cl | 21µM* | 2.2µM* | 2.4µM* | 2.8µM* | nt
O=C(Nc1cc(C(F)(F)F)ccc1Cl)c1noc2c1CCCCC2 | nt | nt | ? | nt | 12%
CNC(=S)N/N=C(\C)c1ccc2c(c1)OCO2 | 6% | 1% | 0% | 0% | 7%
Cc1ccc(NC(=O)COC(=O)CCc2ccccc2)c(Cl)c1 | 8% | -1% | 17µM* | -2% | nt
C/C(=N\NC(=O)c1c(Br)c(C)nn1C)c1cccc(NC(=O)C2CCC2)c1 | 0% | 0% | 19µM* | -1% | 6%
O=C(CN1CCN(c2ccc(F)cc2)CC1)N(C1CCCC1)C1CCS(=O)(=O)C1 (stereo not given) | 3% | 2% | nt | 1% | nt
Cc1ccccc1NC(=O)Nc1ccc(C(F)(F)F)cc1 | 1% | 23% | 2.4µM* | 2.2µM* | nt
Cc1cc(C)cc(C(=O)NCC(=O)OCC(=O)NCc2ccco2)c1 | 1% | -10% | -2% | 0% | 4%
Cc1nc(Cl)sc1C(=O)Nc1ccc(C(F)(F)F)cc1 | 0% | 2% | -19% | 1% | nt
COc1cc(C(=O)Nc2cccc(NC(=O)c3ccccc3)c2)cc(OC)c1OC | -8% | -1% | 15µM* | 2% | nt
C/C(=C\C1CCCCC1)C(NC(=O)c1cccnc1)c1ccc(-c2ccccc2)cc1 (stereo not given) | nt | nt | nt | nt | -27%
COc1ccc(/C=C/C2=Nc3ccccc3NC(C)(C)C2)cc1OC | -5% | 29% | 6µM* | ? | nt
Cc1ccccc1-n1c(SCc2csc(Nc3ccccc3)n2)nnc1-c1cccnc1 | -8% | 0% | ? | -1% | -13%
Cc1cccc(NC(=O)c2cc(S(=O)(=O)N3CCCCC3)ccc2Cl)n1 | 0% | 0% | 1% | -3% | nt
CC(C)=CC(=O)Nc1nnc(-c2ccccc2)s1 | 2.9µM* | 2.2µM* | ? | 1.4µM* | 11µM*
Cc1cccc([C@@H]2[C@@H]3C(=O)N(Cc4ccccc4)C(=O)[C@@H]3[C@]3(C)C(=O)N(c4ccc(C(F)(F)F)cc4)C(=O)N23)c1 | -7% | -5% | 0% | -6% | nt
COc1ccc(-c2c(C)c3ccc(O)cc3oc2=O)cc1 | 13%[9.26 µM] | ? | 15µM* | 14% | nt
CC(C)C[C@@H](CC(=O)N[C@@H](CCCN)CC(=O)N[C@@H]1CCCC[C@H]1C(=O)N[C@H](CC(=O)N[C@@H](CCC(=O)O)CC(=O)O)Cc1ccccc1)NC(=O)[C@@H]1CCCC[C@H]1N | nt | nt | nt | nt | -1%
CCN1CCN(Cc2ccc(NC(=O)Nc3ccccc3OC)cc2)CC1 | 18µM* | ? | 11µM* | ? | nt
COC(=O)c1ccc(NC(=O)c2cccnc2)cc1 | 8% | -1% | 2% | 11% | nt
SMILES | ELG1 genotox | NPC1 promoter act | FLuc modulator | Rab9 prom act | SMN2 splice enh
CCc1nnc(NC(=O)c2ccc(Br)o2)s1 | 13% | 18% | ? | ? | nt
Cc1ccc(C(=O)Nc2ccc(Cl)cn2)cc1 | 2.3µM* | 9% | 1.3µM* | ? | 7.9µM*
O=C(O)c1ccccc1-c1ccc(/C=c2\sc3nc4cc(Br)cnc4n3c2=O)o1 | 2% | 0% | -16% | -2% | 3%
COc1cc(OC)c(OC)cc1/C=C1\SC(N2CCCCC2)=NC1=O | 9% | -2% | 3.8µM* | -2% | nt
COc1cccc2cc(C(=O)OCc3ccccc3)c(=O)oc12 | 4% | 2% | 6µM* | 11% | nt
Cn1cc(Cl)c(C(=O)Nc2nccs2)n1 | 24% | 16% | -19% | 22% | nt
Cc1c(Nc2ncccc2C(=O)O)cccc1C(F)(F)F | ? | 0% | 19µM* | 10% | -5%
COc1ccc(C(=O)Nc2ccc(C(F)(F)F)n(C)c2=O)cc1 | ? | 2.8µM* | ? | 2.2µM* | 14µM*
COc1ccccc1C(=O)Nc1nnc(C)s1 | 13µM* | ? | 17µM* | ? | 18%
O=C(COc1ccccc1[N+](=O)[O-])OCC(=O)c1ccc(Br)s1 | 1% | nt | nt | nt | nt
CS(=O)(=O)N1N=C(c2ccc(Br)cc2)CC1c1ccc2c(c1)OCO2 (stereo not given) | ? | 1.1µM* | 4.3µM* | 0.63µM* | 25µM*
CCn1ccc(C(=O)NC2CCCC2)n1 | 7% | 2% | 1% | 8% | nt
c1ccc(CSc2ccc(-c3cccs3)nn2)nc1 | 17% | 3.5µM* | 24µM* | 2.2µM* | 16µM*
O=c1/c(=C\c2cccn2-c2ccccc2)sc2nc3ccccc3n12 | 4.6µM* | ? | ? | 2.5µM* | nt
CCOc1ccc(-c2cc(C(=O)N3CCN(c4cc(Cl)ccc4C)CC3)c3ccccc3n2)cc1 | nt | nt | 9.5µM* | nt | nt
O=C(O)c1cccc(NC(=O)C2C3C=CC(C3)C2C(=O)OCC(F)(F)C(F)F)c1 (stereo not given) | 6% | -2% | 17µM* | 5% | -7%
O=C1OC2(c3ccc(O)cc3Oc3cc(O)ccc32)c2c1c(-c1ccccc1)c(-c1ccccc1)c(-c1ccccc1)c2-c1ccccc1 | nt | nt | nt | nt | -14%[9.22 µM]
Cc1cc(C)c(Cn2c(=O)n(CCC(=O)NCc3ccc4c(c3)OCO4)c(=O)c3ccccc32)c(C)c1 | nt | nt | -2% | nt | 3%
COc1ccc(-c2nc(-c3ccncc3)no2)cc1OC | 16µM* | ? | 9.5µM* | 26% | ?
CN(C)S(=O)(=O)c1cccc(C(=O)Nc2cc3c(cc2C(=O)O)OCCCO3)c1 | 8% | 16% | 6µM* | 7% | nt
COc1ccc(C(=O)NC(C)c2cccnc2)cc1S(=O)(=O)N(C)Cc1ccccc1 (stereo not given) | 1% | nt | nt | nt | nt
Cc1ccc(O)c(C(=O)c2cnn(C(=O)COc3ccccc3C#N)c2)c1 | -9% | -3% | -1% | 1% | nt
CCOC(=O)C(C)On1c(-c2ccc(Cl)cc2)nc2ccc([N+](=O)[O-])cc21 (stereo not given) | 12% | 29% | 15µM* | 18% | -4%
CCOC(=O)Cc1ccc2sc(-c3ccccc3)nc2c1 | 6.5µM* | 3.2µM* | 0.48µM* | 1.6µM* | 16µM*
O=C(NCc1ccc(Cl)cc1)C(=O)Nc1ccc(Br)cc1 | nt | nt | -6% | nt | -5%
CC(=O)NCCN=C(C)c1sc2ccccc2c1O | 11% | ? | ? | ? | ?
O=C(CSc1ncn(-c2ccccc2)n1)Nc1nncs1 | 0% | 4% | -7% | -9% | 1%
CCc1ccc(NC(=O)CSc2nccn2C2CCCC2)cc1 | nt | nt | -3% | nt | nt
c1ccc2c(c1)NC1(CCCCC1)n1c-2nc2ccccc21 | ? | ? | 21µM* | 28% | 25%
CCN(CC)S(=O)(=O)c1ccc(C)c(NC(=O)COC(=O)CNC(=O)c2ccc(C(C)(C)C)cc2)c1 | 1% | -1% | 0.54µM* | 0% | 17%
